Screening data as filed in PubChem BioAssay.
RGS4-Gao reg = modulates binding of RGS4 to human Galphao; P09471; Multiplexed bead flow cytometry; actives lie on both sides; binding response (% of control), % at 10 µM; 220,000 compounds, 0.33% hits; AID 1415; in the data active = binding response below about 49% or above about 150%; inactive = in between;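 also: fluorescent Galphao activated with aluminum fluoride binding bead-coupled RGS4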
Target sequence (P09471 whole entry, looked up): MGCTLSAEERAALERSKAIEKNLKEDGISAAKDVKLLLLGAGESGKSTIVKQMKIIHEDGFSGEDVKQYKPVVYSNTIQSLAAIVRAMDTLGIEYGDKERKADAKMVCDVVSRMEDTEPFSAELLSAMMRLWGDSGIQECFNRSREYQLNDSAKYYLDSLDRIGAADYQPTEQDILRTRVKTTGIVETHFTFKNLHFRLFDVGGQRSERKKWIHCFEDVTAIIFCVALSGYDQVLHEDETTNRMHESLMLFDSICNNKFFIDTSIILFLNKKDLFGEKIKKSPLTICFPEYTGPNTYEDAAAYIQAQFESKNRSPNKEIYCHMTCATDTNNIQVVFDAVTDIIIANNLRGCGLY
GSH fluor = GSH bead compound fluorescence profile; GSH beads flow cytometry, compound fluorescence 488/530 nm; hits give high values; fluorescence (KMESF) at 10 µM; 190,000 compounds, 0.25% hits; AID 1776; in the data active = fluorescence above about 89;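 also: glutathione beads carrying GST-tagged Bcl family fusion proteins plus one bare bead set; values are compound well signal with DMSO vehicle wells as background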
RGS7-Gao reg = modulates binding of RGS7 to human Galphao. Multiplexed bead flow cytometry; actives lie on both sides. binding response (% of control), % at 10 µM. 220,000 compounds, 0.35% hits. AID 1439; in the data active = binding response below about 49% or above about 150%; inconclusive = no clear call, values can overlap the other calls; inactive = in between;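 also: fluorescent Galphao held in activated GDP-AlF4 state binding bead-coupled RGS7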
RGS16-Gao = modulates binding between human RGS16 and Galphao; bead-based flow cytometry RGS16-Galphao binding, fluorescence; actives lie on both sides; binding response (% of control), % at 10 µM; 220,000 compounds, 0.38% hits; O15492+P09471; call rule not given here;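 also: Galphao activated by GDP with aluminum fluoride before binding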
Avidin bead fluor = compound fluoresces at 488/530 nm on avidin beads; compound fluorescence 488/530 nm, flow cytometry; hits give high values; fluorescence (KMESF) at 10 µM; 220,000 compounds, 0.38% hits; AID 1775; in the data active = fluorescence above about 47
RGS8-Gao = regulators of human RGS8-Galphao interaction; P09471; multiplexed bead flow cytometry, RGS8-Galphao binding; actives lie on both sides; response (percent of control binding), % at 10 µM; 220,000 compounds, 0.34% hits; in the data active = response below about 60% or above about 140%; inactive = in between;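 also: Galphao activated as the GDP aluminium fluoride complex binding bead-coupled RGS8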
* hit, by the source's call; ? = inconclusive; . = no result shown; [ ] = dose if it differs, or a comment. The list is not random: actives were taken first. Their share in the collection is about 1.2%.

SMILES	RGS4-Gao reg	GSH fluor	RGS7-Gao reg	RGS16-Gao	Avidin bead fluor	RGS8-Gao
CCCCC1C2C(=O)N(c3ccc(C)cc3)C(=O)C2ON1c1ccccc1 (stereo not drawn)	98	.	?	99	8	100
CCOC(=O)N1CCN(c2cc(NCCO)c([N+](=O)[O-])c3nonc23)CC1	84	21	133	97	103*	95
Nc1nnn(CC(=O)N/N=C/c2cn[nH]c2-c2ccccc2)n1	109	.	?	104	8	105
CCCCN(C(=O)Cn1ncc(Cl)c(Cl)c1=O)c1c(N)n(CC(C)C)c(=O)[nH]c1=O	73	.	?	81	3	86
COc1ccc(NC(=O)CSc2nnc(CNC(=O)COc3ccc(Cl)cc3)o2)c(OC)c1	105	14	106	104	38	104
O=C(COc1ccc2ccccc2c1)N1CCN(C(=O)c2cccnc2)CC1	110	17	133	104	85*	103
COCCCNC(=O)CSC1=Nc2ccccc2C2=NC(c3ccccc3)C(=O)N12 (stereo not drawn)	101	12	122	108	69*	103
CCCNc1nc(C)cc(-c2cc(C(=O)NC3CCCC3)on2)n1	98	.	?	98	10	99
CCCC(=O)Nc1ccc2nc(SCC(=O)Nc3nccs3)sc2c1	21*	28	15*	15*	0	12*
O=C(Cn1c2[n+](c3ccc(C(F)(F)F)cc31)CCCCC2)Nc1ccccc1	105	9	104	106	9	101
COc1ccc(NC(=O)Nc2ccc(F)c(F)c2)c(OC)c1	104	12	98	102	7	99
Cc1nc(SCC(=O)NCc2ccccc2)c2oc3ccccc3c2n1	102	24	105	100	50*	102
O=C1CSC(=S)N1c1cccnc1	100	266*	98	99	7	101
N#Cc1c(-c2ccccc2)ccn(Cc2ccc(Cl)cc2)c1=O	101	17	111	99	49*	98
O=C(Nc1cccc2ccccc12)NC1CCS(=O)(=O)C1 (stereo not drawn)	96	17	128	116	58*	100
COc1ccc(CC(=O)Nc2nn(C)c3nc4c(C)cccc4cc23)cc1	92	.	?	96	11	99
COc1ccccc1-c1csc(NC(=O)c2ccc(N3C(=O)CCC3=O)cc2)n1	102	25	101	101	10	104
CCOc1ccc2[nH]c(=O)c(CN(CC3COCCO3)C(=O)c3ccc(C)cc3)cc2c1 (stereo not drawn)	103	25	104	107	11	100
CCCNc1sc(S(=O)(=O)CCC)nc1S(=O)(=O)c1ccc(C)cc1	97	12	96	106	24	100
C=CCc1c(C)[nH]c2c(OC)cccc2c1=S	103	14	106	95	10	96
Cc1cc(/C=N/NC(=O)c2ccc(O)cc2)c(C)n1CC(C)C	96	.	?	95	3	98
O=C(CCS(=O)(=O)Cc1ccccc1F)NCc1ccccc1Cl	99	12	98	105	27	102
CC(=O)Nc1ccccc1C(=O)N1CCN(Cc2ccccc2)CC1	100	10	93	105	11	101
CCNc1nc(NCC)nc(OCCOC(C)=O)n1	93	132*	97	67	5	88
O=C(COc1ccc(-c2nnco2)cc1)NC1CCCc2ccccc21 (stereo not drawn)	82	233*	85	78	4	90
SMILES	RGS4-Gao reg	GSH fluor	RGS7-Gao reg	RGS16-Gao	Avidin bead fluor	RGS8-Gao
O=C(CSc1nnc(Nc2ccccc2)s1)NCc1ccco1	104	10	106	107	12	102
CC(=O)Nc1ccc(C(=O)Nc2nc(-c3cccnc3)cs2)cc1	116	8	?	90	63*	90
OC1CCCN(Cc2ccc3ccc4cccc5ccc2c3c45)C1 (stereo not drawn)	111	24	135	104	142*	100
N#CC1=C(N)Oc2n[nH]c(-c3cccs3)c2C1c1cccs1 (stereo not drawn)	103	16	109	101	48*	101
CCn1c(SCC(=O)N2CCCCC2C)nnc1-c1ccc(S(=O)(=O)N2CCN(C)CC2)cc1 (stereo not drawn)	110	264*	107	132	7	110
O=C(c1cnn2c(C(F)(F)F)cc(-c3cccs3)nc12)N1CCN(C(c2ccccc2)c2ccccc2)CC1	97	126*	97	108	5	103
O=C(Cn1ccc(C(F)(F)F)n1)N=Nc1c(O)[nH]c2ccc(Br)cc12	100	12	98	104	6	99
CC1=C(C(N)=O)C(c2cccs2)n2nc(-c3cccc(Cl)c3)nc2N1 (stereo not drawn)	99	25	101	106	27	101
COCCOC(=O)c1c(C)oc2ccc(OCC=C(C)C)cc12	105	24	110	100	48*	101
O=c1c2ccccc2nc(/C=C/c2ccc(O)cc2)n1CCc1ccccc1	99	17	99	101	17	101
COc1cc(-c2nc3oc4ccccc4c(=O)c3c(=O)n2Cc2ccco2)cc(OC)c1OC	103	21	138	98	49*	91
COC(=O)Nc1nnc(/C=C/c2ccc(OC)cc2)s1	98	19	96	49	8	90
O=C(O)/C=C\C(=O)Nc1ccc(F)c(F)c1F	102	.	?	100	3	103
Cc1cc(C)cc(NC(=S)NN)c1	95	12	93	94	.	95
CCOC(=O)COc1nc(-c2ccccc2)cc(-c2ccco2)c1C#N	105	.	?	101	26	101
Clc1cccc(Nc2nc(-c3cccnc3)cs2)c1	104	10	100	103	10	100
CN(C(=O)c1cc2nc(-c3ccco3)cc(C(F)(F)F)n2n1)C1CCCCC1	39*	31	35*	35	5	47*
O=C(NCC1CCCO1)c1cccnc1Nc1ccccc1F (stereo not drawn)	107	15	112	100	52*	105
Cc1ccc(/C=N/N=C2/NC(=O)CS2)o1	100	11	97	102	11	102
O=C(C1CCN(S(=O)(=O)c2cccnc2)CC1)N1CCN(C2CCCC2)CC1	106	29	120	111	71*	102
S=c1[nH]nc(-c2ccccc2Cl)n1CC1CCCO1 (stereo not drawn)	103	30	110	104	52*	101
Cc1ccsc1C(=O)OCC(=O)NCc1ccc2c(c1)OCO2	103	261*	104	105	7	103
Cc1nnc(SCC(=O)Nc2ccccc2)n(N)c1=O	97	19	111	105	55*	97
